Shown are actives, neighbours in structure and some others; about 19% of the full set was active somewhere.
CHX counter: Cycloheximide Counterscreen for Small Molecule Inhibitors of Shiga Toxin. AID 2314, 2010. cell reporter, cycloheximide protein synthesis inhibition counterscreen. 300,000 tested, 12% active. max response, %; in the data active = max response mostly above about 13%, no sharp cut-off; inactive = mostly below about 14%; note: read at 38.3 µM for the half of the compounds with a filed dose; 0% is about no effect
Shiga inhibitor: A qHTS for Small Molecule Inhibitors of Shiga Toxin; Vero cells, Shiga toxin protein synthesis inhibition reporter; inhibition, % at 38.7 µM; 290,000 tested, 9.2% active; in the data active = inhibition mostly above about 28%, no sharp cut-off; inactive = mostly below about 43%; note: 0% is about no effect
LASV entry inh: qHTS for Inhibitors of binding or entry into cells for Lassa Virus; Lassa virus pseudotype entry inhibition, cell reporter; Potency, µM (series often up to 37.9 µM), for inactives: at the top dose activity change, negative = inhibition, actives largely listed as inhibitors; 300,000 tested, 1.2% active; calls by dose curve; tested in HEK293 cells; note: potency is the fitted concentration of half-maximal effect; % is set by controls: 0 for no effect and ±100 for the full control effect; nearly all actives have a fitted effect of over 50% in size
Pf growth 48h: Primary qHTS for delayed death inhibitors of the malarial parasite plastid, 48 hour incubation; P. falciparum luciferase growth in erythrocytes, 48 h; Potency, µM (doses to about 28.7 µM), for inactives: at the highest dose activity change, negative = inhibition, hits mostly inhibitors; 310,000 tested, 5.9% active; note: potency is the fitted concentration of half-maximal effect; % is set by controls: 0 for no effect and ±100 for the full control effect
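Luciferase-expressing parasites in RBCs, 2% Hct / 0.1% parasitemia final; RPMI 1640 + 0.5% Albumax; 37 C, 5% CO2, one generation; luminescence read-out, lower signal = inhibition.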
Marburg entry inh: qHTS for inhibitors of binding or entry into cells for Marburg Virus; Marburg virus pseudotyped entry inhibition, cell reporter; Potency, µM (titrated, usually from 37.8 µM), for the others: top-dose activity change, negative = inhibition, hits mostly inhibitors; 300,000 tested, 1.8% active; calls by dose curve; tested in HEK293 cells; note: potency is the fitted concentration of half-maximal effect; % is set by controls: 0 for no effect and ±100 for the full control effect
Pf growth 96h: Primary qHTS for delayed death inhibitors of the malarial parasite plastid, 96 hour incubation. Potency, µM (series often up to 28.7 µM), inactives show at the highest dose activity change, negative = inhibition, usual class: inhibitors. P. falciparum luciferase reporter growth, 96 h. 320,000 tested, 6.9% active. AID 504834, 2011; note: potency is the fitted concentration of half-maximal effect; % is set by controls: 0 for no effect and ±100 for the full control effect
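Erythrocytes infected with luciferase-expressing P. falciparum were dispensed at 2% hematocrit and 0.05% parasitemia (final), then incubated with compounds 96 hours at 37 C in 5% CO2. Luminescence after detection reagent addition reported growth.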
Numbers without * were called inactive; [ ] = remark or other dose. Unless noted, calls come from the whole dose curve; as a rule, active = well fitted inhibition curve with a large enough effect; inconclusive = small, poorly fitted or top-dose-only effect, or another doubt; inactive = no such curve, though single readings can be large or run the other way.

CCOC(=O)c1sc(NC(=O)c2ccc(S(=O)(=O)N(C)C)cc2)nc1C was read as CHX counter -3, Shiga inhibitor 27, LASV entry inh 0%, Pf growth 48h inconclusive and Marburg entry inh -6%.
Screening Cc1ccccc1-n1c(C)nnc1SCc1nc2ccccc2s1 returned CHX counter 33*, Shiga inhibitor 91*, LASV entry inh 0%, Marburg entry inh 4% and Pf growth 96h inconclusive.
C(#Cc1ccccc1)Cn1nnc2ccccc21 was read as CHX counter 37*, Shiga inhibitor 49*, LASV entry inh 2%, Pf growth 48h 37%, Marburg entry inh 5% and Pf growth 96h 40%.
Screening O=C(NCC1(c2ccccc2)CCCC1)C(=O)NCC1(c2ccccc2)CCCC1 returned CHX counter -2, Shiga inhibitor 12, LASV entry inh 15%, Pf growth 48h 0%, Marburg entry inh inconclusive and Pf growth 96h 4%.
O=C(CSc1nn(-c2ccc(Cl)cc2)c(=S)s1)N1CCN(C(=O)c2ccco2)CC1 was read as CHX counter 8, Shiga inhibitor 9, LASV entry inh -10%, Pf growth 48h 4.7µM*, Marburg entry inh 7% and Pf growth 96h -14%.
CC(=O)c1cccc(NC(=O)CN2C(=O)NC3(CCCCCCC3)C2=O)c1 was read as CHX counter -4, Shiga inhibitor 23, LASV entry inh -1%, Pf growth 48h 8%, Marburg entry inh 7% and Pf growth 96h 104%.
Screening CC1CCC/C=C/C(=O)c2c(O)cc(O)cc2CC(=O)O1 (stereo not given) returned CHX counter -5, Shiga inhibitor -12, Pf growth 48h inconclusive and Pf growth 96h 19%.
For CCCC(=O)N(C)c1nnc(-c2ccc(OC)cc2)s1 the results were CHX counter 13*, Shiga inhibitor 46, Pf growth 48h 76%, Marburg entry inh 3% and Pf growth 96h 10µM*.
CCOC(=O)C1=C(c2ccccc2)NC(=O)NC1c1ccc(OC)cc1 (stereo not given) was read as CHX counter -2, Shiga inhibitor -7, LASV entry inh -27%, Pf growth 48h 12%, Marburg entry inh -7%[46.1 µM] and Pf growth 96h -9%.
`CCC1OC(=O)C[C@H](O)C(C)[C@@H](O[C@@H]2OC(C)C(O)C(N(C)C)C2O)C(CCN2CC(C)CC(C)C2)CC(C)C(=O)/C=C/C(C)=C\[C@@H]1COC1OC(C)C(O)C(OC)C1OC` (stereo not given in full) gave Pf growth 48h inconclusive and Pf growth 96h 3.8µM*.
`CCn1cc(C(=O)O)c(=O)c2cc(F)c(N3CCN(C(=S)NC(=O)c4ccc(F)cc4)CC3)cc21` gave CHX counter 7, Shiga inhibitor 24, LASV entry inh 20%, Pf growth 48h inconclusive, Marburg entry inh -16% and Pf growth 96h inconclusive.
For CC1CCc2sc3ncnc(N4CCN(C)CC4)c3c2C1 (stereo not given) the results were CHX counter -3, Shiga inhibitor -3, LASV entry inh -19%, Pf growth 48h inconclusive, Marburg entry inh inconclusive and Pf growth 96h -22%.
Screening O=C(CSc1nc2ccsc2c(=O)n1CC1CCC(C(=O)O)CC1)NCCc1ccc(Cl)cc1 (stereo not given) returned CHX counter -1, Shiga inhibitor -9, Pf growth 48h inconclusive and Pf growth 96h 7.4µM*.
`O=C(N/N=C1\CC2CC=CC12)c1ccccc1Cl` (stereo not given) gave CHX counter 21*, Shiga inhibitor 85*, Pf growth 48h -15%, Marburg entry inh 21%[46.1 µM] and Pf growth 96h 14%.
CCOc1ccc(S(=O)(=O)N2CCOCC2)cc1NC(=O)C1CCC1 was read as CHX counter -4, Shiga inhibitor -3, LASV entry inh 3%[46.1 µM], Pf growth 48h 1%, Marburg entry inh -3%[46.1 µM] and Pf growth 96h 1%.
Screening COC(OC)c1ccnc(-c2ccc(OC(=O)c3ccccc3)cc2)n1 returned CHX counter 27, Shiga inhibitor 43, LASV entry inh 24%, Pf growth 48h 31%, Marburg entry inh 22%[46.1 µM] and Pf growth 96h 31%.
For Cc1ccccc1OCC(=O)O/N=C(\N)c1ccncc1 the results were CHX counter 45*, Shiga inhibitor 99*, LASV entry inh -22%[46.1 µM], Pf growth 48h inconclusive, Marburg entry inh inconclusive and Pf growth 96h 45%.
For CCc1nc(SCC(=O)Nc2ccc(N(CC)CC)cc2)n[nH]1 the results were LASV entry inh -2% and Marburg entry inh 7%[46.1 µM].
Screening CCn1cc(C(=O)O)c(=O)c2cc(F)c(N3CCN(C(=S)NC(=O)c4c(OC)cccc4OC)CC3)cc21 returned CHX counter -3, Shiga inhibitor -17, LASV entry inh 4%, Pf growth 48h inconclusive, Marburg entry inh -3% and Pf growth 96h -2%.
`N#CCCn1cc(/C=C2\NC(=S)N(c3ccccc3)C2=O)c(-c2ccc(F)cc2)n1` gave CHX counter -3, Shiga inhibitor -11, LASV entry inh -16%[46.1 µM], Pf growth 48h inconclusive, Marburg entry inh inconclusive and Pf growth 96h -1%.
For O=C1CN(S(=O)(=O)c2ccc([N+](=O)[O-])cc2)CC(=O)N1 the results were CHX counter -4, Shiga inhibitor -8, LASV entry inh 2%[46.1 µM], Pf growth 48h 41%, Marburg entry inh -2%[46.1 µM] and Pf growth 96h 12µM*.
`COc1ccc(C2NCCc3c2[nH]c2ccccc32)cc1CN1CCc2cc(OC)c(OC)cc2C1C` (stereo not given) gave CHX counter -2, Shiga inhibitor -14, Pf growth 48h 1.7µM* and Pf growth 96h inconclusive.
Screening CCN(CC(=O)NC(C)(C)C)C(=O)c1ccccc1SCC(=O)NC1CCCCCCC1 returned CHX counter -3, Shiga inhibitor -7, LASV entry inh 0%, Pf growth 48h 10µM*, Marburg entry inh -13% and Pf growth 96h inconclusive.
For O=S(=O)(NCC1CCCO1)c1ccc(S(=O)(=O)N(Cc2ccc(F)cc2)C2CCCCC2)cc1 (stereo not given) the results were LASV entry inh -17% and Marburg entry inh -1%.
Cc1cc(C)c2c(N=NN3CCOCC3)[nH]nc2n1 was read as CHX counter 2, Shiga inhibitor -1, LASV entry inh 7%, Pf growth 48h 7%, Marburg entry inh -7% and Pf growth 96h 4.7µM*.
For O=S(=O)(NCc1ccccc1)c1ccc(-c2cnc(C3CC3)o2)cc1 the results were CHX counter -1, Shiga inhibitor 0, LASV entry inh inconclusive, Pf growth 48h 14% and Pf growth 96h inconclusive.
O=C(NCCCCCCOC1=NS(=O)(=O)c2ccccc21)C(=O)Nc1ccccc1 was read as CHX counter 25, Shiga inhibitor 47, Pf growth 48h 197% and Pf growth 96h 37%.
Cn1c(Sc2ccccc2Cl)c(C=O)c2ccccc21 was read as CHX counter -2, Shiga inhibitor 17, LASV entry inh -25%, Pf growth 48h inconclusive, Marburg entry inh -6% and Pf growth 96h inconclusive.
Screening CCOc1cc(/C=C/C(=O)O)ccc1OCc1ccccc1 returned CHX counter 16, Shiga inhibitor 12, LASV entry inh 4%, Pf growth 48h 2%, Marburg entry inh 6% and Pf growth 96h 15%.
COc1cc(NC(=O)c2ccc(Cl)cc2Cl)ccc1-c1cc2ccccc2oc1=O was read as CHX counter -1, Shiga inhibitor -4, LASV entry inh inconclusive, Pf growth 48h -1%, Marburg entry inh -29% and Pf growth 96h -17%.

From PubChem BioAssay
